Measured values taken from ChEMBL document CHEMBL3988442, “University of Dundee, Small-Polar-MMV Screening Library” (2021).
Screen size: about 48,000 compounds; about 13,000 (27%) showed an effect of 50% or more. This is one part of the list.

Tested on: Wolbachia pipientis
Assay: Anti-Wolbachia Cell-Based Screen
Assay type: functional
Parameters: scale not given: in the data most compounds retested in dose-response had high values
Settings: 5 µM

Row | Structure (SMILES) | Percent Effect [%]
1 | O=C(c1cc(COc2ccc3c(c2)OCO3)[nH]n1)N1CCOCC1 | 16.23
2 | CCCC(=O)N1CCN(c2cc(-n3cnc(C)c3C)nc(C)n2)CC1 | -4.899
3 | COc1ccc(C(C(=O)O)N(C)Cc2c(C)nn(C)c2C)c(C)c1 (configuration not stated) | 108.6
4 | CNC(=O)C1Cc2ccccc2CN1CCc1cccs1 (configuration not stated) | 15.23
5 | CC1CCN(c2nc(O)cc(C3CC(=O)N(C4CCCCC4)C3)n2)CC1 (configuration not stated) | 162.6
6 | CCC(C)(C)NC(=O)CN(C)C(c1cccc(F)c1)c1ccccn1 (configuration not stated) | 3.895
7 | CCC(=O)c1ccc(OCC(=O)NC(C)c2ncnn2CC)cc1 (configuration not stated) | -19.04
8 | COc1ccccc1-c1cc(NC(=O)CC2CCS(=O)(=O)C2)[nH]n1 (configuration not stated) | 2.425
9 | CN(Cc1cnn(C)c1)C(=O)C1COCC(=O)N1Cc1ccccc1 (configuration not stated) | 16.93
10 | Fc1cccc2ncnc(NCC3(N4CCOCC4)CCSC3)c12 (configuration not stated) | -8.869
11 | Cc1noc(C(C)N2CCN(CCc3ccncc3)CC2)n1 (configuration not stated) | -4.658
12 | COCC(=O)N1CCC2(CC1)c1ccccc1[C@@H](N1CCSCC1)[C@@H]2O | 1.916
13 | CCOCCCNc1ncc(-c2cccc(F)c2)c(-c2nccn2C)n1 | 61.85
14 | Cc1cc(C)n(C2CCCN(C(=O)c3c(C)noc3C)C2)n1 (configuration not stated) | -7.23
15 | COc1cc(N2C[C@@H]3COC[C@@H](Cc4nnc(C)o4)[C@@H]3C2)ncn1 | 80.24
16 | O=C(CCS(=O)(=O)C1CCCC1)N1CCC(O)(C(F)(F)F)C1 (configuration not stated) | -5.456
17 | Cc1ccc(CC(=O)Nc2cc(C(C)C)n[nH]2)cn1 | 129.4
18 | CNC(=O)c1cccc(C2CNCCN2C(=O)c2cccc(F)c2)c1.Cl (configuration not stated) | 87.98
19 | CCOCc1ccccc1NC(=O)NC1CCN(CC(F)(F)F)C1 (configuration not stated) | 4.433
20 | CCc1nnc2n1CCN(C(=O)c1csc(-c3cnn(C)c3)n1)C2 | -10.57
21 | CCc1nc2n(n1)CC(NCc1noc(-c3ccc(C)cc3)n1)CC2 (configuration not stated) | 89.35
22 | CCN(CC)S(=O)(=O)CCNc1nnc(C(C)C)s1 | 4.911
23 | CC1c2ncc(Cn3cncn3)n2CCN1C(=O)c1ccsc1 (configuration not stated) | 106
24 | COCC(=O)N1CCc2nc(C)nc(NC(C)C)c2CC1 | 69.97
25 | CC(NC(=O)CN1CCN(Cc2ccc(Br)s2)CC1)c1ccccc1 (configuration not stated) | -2.941

Row | Structure (SMILES) | Percent Effect [%]
26 | CCc1nnc(CNC2CCCN(Cc3noc(C4CC4)n3)C2)o1 (configuration not stated) | 121.7
27 | Cc1cc(C)n(CC(C)NC2CCN(Cc3cccnc3)CC2)n1 (configuration not stated) | -17.52
28 | CN(C)CCO[C@H]1CN(Cc2cccc(C#N)c2)[C@@H]2COC[C@H]12.O=C(O)C(F)(F)F.O=C(O)C(F)(F)F | -16.47
29 | CN1CC(=O)N(c2cccc(F)c2)CC12CCN(CCO)C2.O=C(O)C(F)(F)F.O=C(O)C(F)(F)F (configuration not stated) | 1.497
30 | CCN1CCC2(CCN(c3ncccn3)CC2)C1=O.O=C(O)C(F)(F)F | 93.98
31 | CCCc1cc(C(=O)N2C[C@H]3CC=C(C)C[C@H]3C2)ccn1 | -1.263
32 | Cn1cc(C2CCCN2C(=O)CCCc2nc3ccccc3[nH]2)cn1 (configuration not stated) | 0.1259
33 | COCCCn1ccc(NC2CCOCC2)n1 | 12.54
34 | N#Cc1ccc(N2CC3(CCN(c4nccs4)C3)C2)nc1.O=CO.O=CO | -6.647
35 | CN(C)c1nc2c(c(=O)[nH]1)Cc1ccccc1OC2 | -4.691
36 | N#Cc1cccc(CN2CC3(CCCCN3c3cccnc3)CC2=O)c1.O=C(O)C(F)(F)F (configuration not stated) | 9.304
37 | Cc1nc(N2CCCC2C(=O)NC(C)(C)CO)nc2ccccc12 (configuration not stated) | -14.27
38 | CS(=O)(=O)N1CCN(c2ccnc(N3CCCC3)n2)CC1 | -2.838
39 | COCC1CN(CCc2ccc(OC)c(OC)c2)Cc2c1cnn2C (configuration not stated) | 98.17
40 | O=C(O)C(F)(F)F.O=C(O)C(F)(F)F.O=S(=O)(NCC1OCCc2cn(Cc3ccccn3)nc21)C1CC1 (configuration not stated) | 3.652
41 | Cc1noc(C2CN(Cc3ccc4c(c3)CCO4)C2)n1.O=C(O)C(=O)O | 22.63
42 | Cc1cccnc1[C@]1(O)CC[C@H]2CN(Cc3cccc(Cl)c3Cl)C[C@H]21.O=C(O)CC(O)(CC(=O)O)C(=O)O | 135.1
43 | CNC(=O)[C@@H]1[C@@H](OC(=O)Nc2ccccc2)C(=O)N(C)C12CCNCC2 | 89.46
44 | O=C(NCCc1ccsc1)c1ccoc1 | 7.959
45 | O=C(O)c1ccc2[nH]cc(CN3CCCC3)c2c1 | 2.363
46 | CC(=O)N1CCC2(CC1)C(=O)N(C)c1ccc(F)cc12 | -20.1
47 | CN(C)CC1CN(c2ccc(C#N)cn2)CCO1 (configuration not stated) | -4.596
48 | N#Cc1ccc(S(=O)(=O)Nc2ccc(N3CCOCC3)cn2)cc1 | 1.293
49 | CC(C)c1n[nH]c(C(=O)Nc2ccccn2)c1Br | 113.3
50 | Oc1cc(CNCCCN2CCCC2)nc2ccc(F)cc12 | 15.84

Row | Structure (SMILES) | Percent Effect [%]
51 | Cc1cccc(CN2C[C@@H]3CC[C@H](C2)N(Cc2c(C)noc2C)C3=O)n1 | -29.28
52 | COc1ccc(CN(Cc2cn(C)nc2C)CC2CCCO2)c(OC)c1 (configuration not stated) | 138
53 | Cc1noc(C)c1CN(Cc1ccccc1)C(C)C | -1.884
54 | CCc1ccc(C2CCCCCN2C(=O)CNC(=O)C2CC2)o1 (configuration not stated) | -5.222
55 | CCc1nc2ccccc2c(=O)n1CC1(O)CCN(C(=O)COC)CC1.Cl | 76.81
56 | CC1CCC(NS(=O)(=O)CC(=O)NCC2CCC2)CC1 (configuration not stated) | 101.5
57 | CCCn1cnc2c1CN(S(=O)(=O)c1ccc(F)cc1)[C@H](C(=O)OC)C2 | -2.883
58 | NC(=O)c1ccc(OCC(=O)N2CCCC(n3cccn3)C2)cc1 (configuration not stated) | -3.222
59 | Cc1n[nH]c(CN2CCN(c3ncnc4scc(C)c34)CC2)c1Cl | -1.697
60 | CC(C)c1n[nH]c(C(=O)NC(C)c2ccncc2)c1Br (configuration not stated) | 112.2
61 | COCCN1CCn2cc(CNC(=O)C3CCC3)nc2C1 | -2.168
62 | CCC1CCCN(S(=O)(=O)c2cnn(C)c2)C1 (configuration not stated) | 12.29
63 | CCNC(=O)N1CCC2(C1)c1ccccc1S(=O)(=O)N2CCC(C)C (configuration not stated) | -10.03
64 | CC(C)n1nc(Cn2cccn2)c2c1CN(C1CCOCC1)C2.O=C(O)C(F)(F)F | -12.7
65 | COCC(=O)NCCc1ccc(Cl)s1 | -5.141
66 | CCn1c(Cn2cccn2)nnc1C1CCN(Cc2ccc(C)o2)CC1 | 4.312
67 | COCC(C)N(C)C(=O)CCc1c(C)nc2c(C#N)cnn2c1C (configuration not stated) | -1.234
68 | Cc1ccccc1C1CCN(CCn2cc(-c3nccs3)nn2)C1 (configuration not stated) | -6.567
69 | CC(=O)Nc1cccc([C@H]2C[C@@H](NC(C)=O)CCO2)c1 | 88.4
70 | COc1ccccc1NC(=O)CSC1CCc2ccccc2NC1=O (configuration not stated) | 14.42
71 | O=c1cc(CN2CCCC2)nc2n1CCCN(Cc1ccoc1)C2 | 85.96
72 | O=C(CCC1CC1)N1C[C@@H](CN2CCCC2)[C@@H](CO)C1 | -10.86
73 | COC(=O)Cn1c(=O)nc2n1C(=O)N(c1ccc(Cl)cc1)C2 | 5.835
74 | Cn1c2ncccc2c(=O)n1CC(=O)NCCc1c(F)cccc1F | 97.5
75 | COc1ccccc1C(C)N1CCN(S(C)(=O)=O)CC1 (configuration not stated) | -21.28

Row | Structure (SMILES) | Percent Effect [%]
76 | CC(c1nc(-c2ccccc2)no1)N1CC(n2cccn2)C1 (configuration not stated) | -11.21
77 | COc1cccc2cc(CNC(=O)N3CCCC(O)C3)oc12 (configuration not stated) | -11.96
78 | COc1ccccc1N1CC(NC(=O)Cn2cc(C)nn2)CC1=O (configuration not stated) | 83.28
79 | Cn1nnn(-c2ccc(NS(=O)(=O)c3ccc(Br)cc3)cc2)c1=O | -3.296
80 | CC(COc1ccccc1)NCc1nncn1C1CCCCC1 (configuration not stated) | -38.9
81 | Cc1cnc(CN(C)C2CCN(Cc3nc4c(F)cccc4[nH]3)C2)o1 (configuration not stated) | 88.38
82 | CC(=O)Nc1nc(C(=O)N2CCC(Nc3cccnn3)CC2)cs1 | -3.618
83 | COc1ccc(CN(Cc2cnc(N)nc2)CC2CCCO2)c(OC)c1.O=C(O)CC(O)(CC(=O)O)C(=O)O (configuration not stated) | 113.1
84 | Cc1nc2ncccn2c1C(=O)N1CCc2[nH]cnc2C1 | 16.62
85 | CC(C)Cc1noc(CN2CCCC(Cn3cncn3)C2)n1 (configuration not stated) | 3.537
86 | CCOCC(=O)N1CCC(Oc2ccc(Cl)cn2)CC1 | -5.53
87 | Cc1ccc(C)c(NC(=O)Nc2c[nH]c(=O)[nH]c2=O)c1 | -8.651
88 | CCN(CC)CCNC(=O)c1nn(CC)cc1Cl | 13.81
89 | CC(C(=O)NC1CCCC1)S(=O)(=O)Cc1noc(C(C)(C)C)n1 (configuration not stated) | 6.849
90 | O=C(NC1CCNC1)C1(N2CCCCC2)Cc2ccccc2C1 (configuration not stated) | 108.7
91 | COC(C)c1noc(CN(C)c2ncccn2)n1 (configuration not stated) | -22.13
92 | O=C1N[C@H]2OCCC[C@H]2[C@H](c2ccc(C(=O)O)cc2)N1 | 126.1
93 | O=C(Cc1csc(-c2nnc[nH]2)n1)N1CCCC1Cn1cccn1 (configuration not stated) | 1.097
94 | Cn1cc(C(=O)N2CC[C@@H]3[C@@H]2CCN3c2ccccn2)cn1 | -3.073
95 | O=C(c1cc2ccccc2c(=O)[nH]1)N1CCN(CCO)CC1 | -3.156
96 | O=C(O)C(F)(F)F.c1cnc(N2CCCn3nnc(COCC4CC4)c3C2)nc1 | -15.27
97 | CCc1ncc2c(n1)CN(CC(=O)Nc1nnc(C)s1)CC2 | -0.5205
